In assay [1] the target is human Androgen Receptor (AR), AR (gene 367) (UniProt P10275). The experiment in a line: ATG_hAR_XSP1: Attagene TRANS-FACTORIAL Multi-Species (XSP1) HepG2 Assay for human Androgen Receptor (AR) (AID 2283785). The protocol: (§1) ATG_XSP1_multi-species_TRANS is a cell-based, multiplexed assay created by modifying the existing Attagene TRANS-FACTORIAL system to include a panel of nuclear receptors from some or all the following species: human (Homo sapiens), mouse (Mus musculus), frog (Xenopus laevis), zebrafish (Danio rerio), chicken (Gallus gallus), and turtle (Chrysemys picta). The ECOTOX-FACTORIAL format uses HepG2, a human liver cell line, with measurements taken at 24 hours after chemical dosing in a 24-well plate. Xsp1 included 3 nM 6-alpha-fluorotestosterone to partially stimulate the androgen receptor.ATG_hAR_XSP1 is one of 29 assay components measured or calculated from the ATG_XSP1_multi-species_TRANS assay. It is designed to make measurements of mRNA induction, a form of inducible reporter, as detected with fluorescence intensity signals by Reverse transcription polymerase chain reaction (RT-PCR) and Capillary electrophoresis technology.The assay endpoint ATG_hAR_XSP1 was analyzed in the positive analysis fitting direction relative to DMSO as the negative control and baseline of activity. […] Furthermore, this assay endpoint can be referred to as a primary readout, because this assay has produced multiple assay endpoints where this one serves a reporter gene function. […]

For assay [2], the system named is turtle Androgen Receptor (AR), gene 101947425. In words: ATG_trAR_XSP1: Attagene TRANS-FACTORIAL Multi-Species (XSP1) HepG2 Assay for turtle Androgen Receptor (AR) (AID 2283786). The procedure, abridged:
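HepG2 cells transiently transfected with a turtle AR–GAL4 chimera and GAL4-UAS reporter, co-treated with 3 nM 6-alpha-fluorotestosterone for partial stimulation. Reporter mRNA is quantified at 24 h by RT-PCR and capillary electrophoresis, gain-of-signal versus DMSO.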

The target of assay [3] is GAL4 Transcription Factor (Internal Marker), GAL4 (gene 855828) (UniProt P04386). In words: ATG_GAL4_XSP1: Attagene TRANS-FACTORIAL Multi-Species (XSP1) HepG2 Assay for GAL4 Transcription Factor (Internal Marker) (AID 2283789). The method, boiled down: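 HepG2 cells transiently transfected with multiplexed GAL4-UAS reporter units were exposed for 24 h with 3 nM 6-alpha-fluorotestosterone present. Reporter mRNA was quantified by RT-PCR, FAM labelling, HpaI digestion and capillary electrophoresis; background-control readout, gain-of-signal versus DMSO.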

Assay [4] can be described thus: ATG_M_06_XSP1: Attagene TRANS-FACTORIAL Multi-Species (XSP1) HepG2 Assay for M06 Transcription Factor (Internal Marker) (AID 2283790). The method, boiled down: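 Transfected HepG2 multi-reporter system treated 24 h in the presence of 3 nM 6-alpha-fluorotestosterone. The M06 internal marker transcript was quantified by RT-PCR with capillary electrophoresis as a background control, and gain of signal was scored versus DMSO.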

The nature of assay [5]: ATG_M_61_XSP1: Attagene TRANS-FACTORIAL Multi-Species (XSP1) HepG2 Assay for M61 Transcription Factor (Internal Marker) (AID 2283797). The procedure: as §1, with “receptor.ATG_M_61_XSP1” for “receptor.ATG_hAR_XSP1”, “technology.This” for “technology.The”, “endpoint, ATG_M_61_XSP1,” for “endpoint ATG_hAR_XSP1”, “secondary” for “primary”, “background control” for “reporter gene”

Assay [6] has as its target Peroxisome proliferator-activated receptor gamma (Homo sapiens) (UniProt P37231). The experiment in a line: ATG_hPPARg_XSP1: Attagene TRANS-FACTORIAL Multi-Species (XSP1) HepG2 Assay for human Peroxisome Proliferator-activated Receptor gamma (PPARg) (AID 2283800). The procedure: as §1, with “receptor.ATG_hPPARg_XSP1” for “receptor.ATG_hAR_XSP1”, “ATG_hPPARg_XSP1” for “ATG_hAR_XSP1”

Results filed as inconclusive are left out. Activity calls are given as the source filed them. The calls were made as follows: active = hit-call score of the fitted dose curve at least 0.9, where 1 is the maximum; inconclusive = response in the unintended direction; inactive = score below 0.9.

GAL4 Transcription Factor (Internal Marker), GAL4 (gene 855828), sequence (P04386 whole entry, looked up, the tested form may be a part): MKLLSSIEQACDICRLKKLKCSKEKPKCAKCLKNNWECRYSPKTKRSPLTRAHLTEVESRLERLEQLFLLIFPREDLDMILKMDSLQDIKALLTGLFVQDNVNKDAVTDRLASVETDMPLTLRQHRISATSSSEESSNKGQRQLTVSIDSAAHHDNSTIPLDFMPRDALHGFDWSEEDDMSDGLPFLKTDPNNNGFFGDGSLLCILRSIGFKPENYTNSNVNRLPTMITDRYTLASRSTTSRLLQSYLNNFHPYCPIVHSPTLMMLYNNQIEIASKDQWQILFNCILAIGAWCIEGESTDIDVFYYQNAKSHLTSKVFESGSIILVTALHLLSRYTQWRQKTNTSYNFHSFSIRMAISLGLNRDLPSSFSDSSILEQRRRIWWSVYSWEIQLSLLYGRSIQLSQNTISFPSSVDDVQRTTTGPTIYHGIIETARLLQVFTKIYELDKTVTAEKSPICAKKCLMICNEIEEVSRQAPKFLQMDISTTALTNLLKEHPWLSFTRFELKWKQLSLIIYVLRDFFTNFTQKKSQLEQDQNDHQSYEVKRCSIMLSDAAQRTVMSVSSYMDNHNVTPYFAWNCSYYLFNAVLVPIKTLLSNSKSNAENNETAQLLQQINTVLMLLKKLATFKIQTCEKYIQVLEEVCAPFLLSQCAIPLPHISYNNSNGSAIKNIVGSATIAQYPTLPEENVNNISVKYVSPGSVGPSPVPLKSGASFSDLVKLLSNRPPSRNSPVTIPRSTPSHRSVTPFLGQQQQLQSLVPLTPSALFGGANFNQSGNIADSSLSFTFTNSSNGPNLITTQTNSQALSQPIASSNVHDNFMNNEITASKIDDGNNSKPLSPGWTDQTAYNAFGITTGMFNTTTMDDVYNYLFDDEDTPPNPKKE
Peroxisome proliferator-activated receptor gamma (Homo sapiens), sequence (P37231 whole entry, looked up): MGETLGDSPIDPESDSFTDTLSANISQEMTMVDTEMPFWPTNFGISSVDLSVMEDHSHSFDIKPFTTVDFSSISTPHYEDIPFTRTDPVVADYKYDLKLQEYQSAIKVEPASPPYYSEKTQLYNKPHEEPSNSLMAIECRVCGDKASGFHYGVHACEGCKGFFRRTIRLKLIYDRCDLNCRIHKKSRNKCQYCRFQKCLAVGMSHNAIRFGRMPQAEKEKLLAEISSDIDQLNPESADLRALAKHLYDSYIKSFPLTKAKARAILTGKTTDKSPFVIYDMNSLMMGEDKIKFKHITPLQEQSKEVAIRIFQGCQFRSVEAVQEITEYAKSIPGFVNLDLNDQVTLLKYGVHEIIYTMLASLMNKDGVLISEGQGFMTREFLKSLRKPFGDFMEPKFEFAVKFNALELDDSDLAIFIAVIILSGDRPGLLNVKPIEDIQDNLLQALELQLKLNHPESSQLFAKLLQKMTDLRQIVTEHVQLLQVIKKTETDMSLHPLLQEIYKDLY
human Androgen Receptor (AR), AR (gene 367), sequence (P10275 whole entry, looked up): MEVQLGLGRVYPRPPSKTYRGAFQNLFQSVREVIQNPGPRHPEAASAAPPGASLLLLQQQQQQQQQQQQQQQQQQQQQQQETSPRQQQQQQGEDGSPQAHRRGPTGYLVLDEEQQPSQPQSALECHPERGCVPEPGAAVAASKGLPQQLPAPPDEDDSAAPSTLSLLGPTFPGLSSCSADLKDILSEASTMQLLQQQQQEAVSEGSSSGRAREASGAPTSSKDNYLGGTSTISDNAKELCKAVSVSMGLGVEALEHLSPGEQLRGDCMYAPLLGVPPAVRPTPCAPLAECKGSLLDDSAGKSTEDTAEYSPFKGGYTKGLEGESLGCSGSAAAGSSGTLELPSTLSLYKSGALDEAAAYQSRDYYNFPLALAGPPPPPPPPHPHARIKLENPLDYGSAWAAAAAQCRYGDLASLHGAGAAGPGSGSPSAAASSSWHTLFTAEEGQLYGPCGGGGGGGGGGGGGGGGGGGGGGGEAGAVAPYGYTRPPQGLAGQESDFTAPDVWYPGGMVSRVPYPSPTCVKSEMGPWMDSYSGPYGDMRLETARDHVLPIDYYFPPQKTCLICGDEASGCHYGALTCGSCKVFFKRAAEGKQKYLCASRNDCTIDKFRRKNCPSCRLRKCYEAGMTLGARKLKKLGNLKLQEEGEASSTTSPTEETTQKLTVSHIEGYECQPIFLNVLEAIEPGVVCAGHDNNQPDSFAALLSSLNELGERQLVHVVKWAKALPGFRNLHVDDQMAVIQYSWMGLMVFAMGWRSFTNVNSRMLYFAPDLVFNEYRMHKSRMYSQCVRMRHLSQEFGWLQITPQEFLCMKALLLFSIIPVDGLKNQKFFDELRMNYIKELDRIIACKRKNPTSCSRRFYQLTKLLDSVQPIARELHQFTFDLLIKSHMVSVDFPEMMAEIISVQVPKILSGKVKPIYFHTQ

Consider `C[C@]12C=CC3=C4CCC(=O)C=C4CC[C@H]3[C@@H]1CC[C@@H]2O`, for which the AC50 – broadly, the midpoint of the concentration-response curve, whichever way the signal moves – in assay [1] was 4.47 nM (active); in assay [2], 5.52 nM (active).

With `CCCCCOC(=O)c1ccccc1C(=O)OCCCCC`, the compound was classed as inactive in assay [2], in assay [3], in assay [4] and in assay [5]. In addition, the concentration at half-maximal activity (AC50) in assay [6] was 31900 nM (active).

`Clc1ccc(C(c2ccc(Cl)cc2)C(Cl)Cl)cc1`: the compound was classed as inactive in assay [3].

Source of the values: PubChem BioAssay (EPA / NIEHS).
